The target in test [1] is Retinoic acid receptor RXR-alpha (Homo sapiens) (UniProt P19793). Nature of the test: qHTS assay to identify small molecule agonists of the RXR signaling pathway (AID 1159527; calls by dose curve; note: nearly all actives have a fitted effect of over 35% in size). In short, it runs like this:
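qHTS of the Tox21 10K library in GeneBLAzer RXR-alpha HEK 293T cells carrying a beta-lactamase reporter […]; 16 hr treatment, 9-cis retinoic acid as agonist control, FRET read-out.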
For orientation: qHTS replaces the single test concentration by a dilution series.

The nature of test [2]: qHTS assay to identify small molecule agonists of the RXR signaling pathway - cell viability counter screen (AID 1159529). Note: series mostly up to about 77 µM; nearly all actives have a fitted effect of over 50% in size. A digest of the protocol: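 Cell viability is measured by CellTiter-Glo luminescence, 30 min at room temperature, in wells already read for beta-lactamase. Engineered HEK 293T cells (RXR-alpha-UAS-bla) are dosed 16 hr at 37 C. Tetraoctyl ammonium bromide serves as positive control.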

Test [3] is described as follows: qHTS assay to identify small molecule antagonists of the retinoid acid receptor (RAR) signaling pathway - cell viability counter screen (AID 1159551). Note: nearly all actives have a fitted effect of over 35% in size. In short, it runs like this:
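Retinol-stimulated (1 uM final) C3RL4 cells, compound 6 h, 37 C; readout CellTiter-Glo luminescence (ATP) after 30 min RT incubation.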

Test [4] is described as follows: qHTS assay to identify small molecule agonists of the retinoic acid receptor (RAR) signaling pathway (AID 1159553). In short, it runs like this:
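Reporter readout comes from luciferase under RARE control in C3RL4 cells; compound exposure lasts 6 hr at 37 C in 5% CO2, and luminescence is recorded following a 30 min room-temperature incubation with reagent.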

Test [5] concerns the target Luciferin 4-monooxygenase (Photinus pyralis) (UniProt P08659). Kind of test: qHTS assay to identify small molecule inhibitors of firefly luciferase (AID 1224835). Note: series mostly up to about 120 µM; nearly all actives have a fitted effect of over 25% in size. A digest of the protocol:
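Inhibition of purified Photinus luciferase is measured by luminescence. Substrate levels (D-luciferin, ATP) sit at their KM values. Each compound is tested in a concentration series.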

A short description of test [6]: qHTS assay to identify small molecule agonists of the constitutive androstane receptor (CAR) signaling pathway - cell viability counter screen (AID 1224836). Note: series mostly up to about 92 µM; nearly all actives have a fitted effect of over 45% in size. A digest of the protocol:
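Counter screen multiplexed with the CAR reporter readout: HepG2 cells co-transfected with hCAR and the CYP2B6-2.2kb construct receive a 15-concentration compound series and 0.75 uM PK11195 (final), then CellTiter-Fluor fluorescence is read after 23 h.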

The nature of test [7]: qHTS assay to identify small molecule antagonists of the constitutive androstane receptor (CAR) signaling pathway - cell viability counter screen (AID 1224837). Note: series mostly up to about 92 µM; nearly all actives have a fitted effect of over 45% in size. In short, it runs like this: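 Counter screen run in HepG2-CYP2B6-hCAR cells: 4 hr settle, compound titration (15 concentrations) with 50 nM CITCO, 23 hr at 37 C/5% CO2, CellTiter-Fluor fluorescence.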
Test [8] addresses Nuclear receptor subfamily 1 group I member 3 (Homo sapiens) (UniProt Q14994). Nature of the test: qHTS assay to identify small molecule antagonists of the constitutive androstane receptor (CAR) signaling pathway (AID 1224838).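 Note: HepG2 cells stably expressing hCAR with CYP2B6 luciferase reporter stimulated by CITCO; nearly all actives have a fitted effect of over 40% in size.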 Note: potency is the fitted concentration of half-maximal effect. A digest of the protocol: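 Cell line: HepG2 double-stable for hCAR and CYP2B6-2.2kb reporter. Agonist: CITCO, 50 nM final. Compounds: 15 concentrations, 24 h, 37 C. Detection: ONE-Glo luminescence.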

A short description of test [9]: qHTS assay to identify small molecule antagonists of the estrogen related receptor signaling pathway with the pleiotropic PPARgamma coactivator (PGC) from Tox21 10K library - cell viability counter screen (AID 1224840; active = well fitted cell-killing curve with a large enough effect in the repeat runs, not every such curve was filed as active; note: nearly all actives have a fitted effect of over 40% in size). In short, it runs like this: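 Following seeding of 2,000 PGC/ERR cells/well and 6 hours' incubation, test compounds were delivered in DMSO. The plates then sat 17.5 hours at 37 C before a fluorogenic live-cell protease reagent (CellTiter-Fluor) was read after 30 min.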

Test [10] deals with Thyrotropin receptor (Homo sapiens) (UniProt P16473). Kind of test: qHTS assay to identify small molecule agonists of the thyroid stimulating hormone receptor (TSHR) signaling pathway (AID 1224843; calls by dose curve; note: nearly all actives have a fitted effect of over 45% in size). In short, it runs like this:
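HEK293 cells stably bearing the thyrotropin receptor were plated at 800 cells/well and challenged with compound (30 min, RT). Accumulated cAMP was quantified via cAMP-d2 competing for cryptate-tagged antibody.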

Test [11] is described as follows: qHTS assay to identify small molecule agonists of the hypoxia (HIF-1) signaling pathway - cell viability counter screen (AID 1224844; calls by dose curve; note: nearly all actives have a fitted effect of over 50% in size). A digest of the protocol:
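Cells (HRE-bla ME-180, 2,000 per well) sat 5 hrs at 37C, got compound for 17 hrs, were read for CCF4-AM FRET, and were finally lysed with CellTiter-Glo for a 30 min room-temperature luminescence read.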

Test [12] can be described thus: qHTS assay to identify small molecule agonists of H2AX (AID 1224845; active = well fitted activation curve with a large enough effect in the signal ratio in the repeat runs, not every such curve was filed as active; the % refers to the signal ratio). In short, it runs like this: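 Phospho-H2AX Ser139 measured by HTRF (ex 320 nm; em 665 and 620 nm) after 24 hr antibody incubation. Compounds, 15 concentrations, 0.76% DMSO, were applied to CHO-K1 cells for 3hr at 37C before lysis.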
Test [13] can be described thus: qHTS assay to identify small molecule agonists of the hypoxia (HIF-1) signaling pathway (AID 1224846; active = well fitted activation curve with a large enough effect in the signal ratio in the repeat runs, not every such curve was filed as active; the % refers to the signal ratio). A digest of the protocol:
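A low-serum medium (0.5% dialyzed FBS) holding 2,000 HRE-bla ME-180 cells per well is preincubated for 5 hrs, dosed with compounds by pintool, and kept a further 17 hrs at 37C, 5% CO2 before CCF4-AM FRET detection of beta-lactamase.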

The nature of test [14]: qHTS assay to identify small molecule agonists of H2AX - cell viability counter screen (AID 1224847; calls by dose curve; note: top concentration of the series differs between compounds; nearly all actives have a fitted effect of over 30% in size). In short, it runs like this:
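We seed wild-type CHO-K1 cells overnight, treat them for 3 hr at 37C with compounds in 15-concentration series, and quantify remaining viability by CellTiter-Glo luminescence.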

Test [15] is described as follows: qHTS assay to identify small molecule antagonists of the retinoic acid receptor (RAR) signaling pathway (AID 1159552; note: nearly all actives have a fitted effect of over 50% in size). In short, it runs like this:
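Quantitative HTS in C3RL4 RARE-luciferase reporter cells. Compounds were added with 1 uM (final) retinol; luminescence was read after 6 hr.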

Test [16] is described as follows: qHTS assay to identify small molecule antagonists of the estrogen related receptor (ERR) signaling pathway from Tox21 library - cell viability counter screen (AID 1224834). Note: nearly all actives have a fitted effect of over 30% in size. In short, it runs like this: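 After 17.5 h of compound exposure at 37 C, ERR cells are incubated with CellTiter-Fluor for 30 min and fluorescence intensity serves as the viability measure.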

The target in test [17] is Nuclear receptor subfamily 1 group I member 3 (Homo sapiens) (UniProt Q14994). Nature of the test: qHTS assay to identify small molecule agonists of the constitutive androstane receptor (CAR) signaling pathway (AID 1224839). Note: series mostly up to about 92 µM; nearly all actives have a fitted effect of over 15% in size. In short, it runs like this: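 A 15-concentration quantitative screen uses HepG2 cells co-transfected stably with human CAR and CYP2B6-2.2kb reporter. Treatment lasts 24 h with 0.75 uM PK11195 final present; ONE-Glo luminescence is the signal.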

Records with an inconclusive call do not appear. A number with no mark means an inactive call. Active and inactive are the calls of the source. Unless noted, calls come from the whole dose curve; as a rule, active = well fitted curve in the direction sought with a large enough effect in the repeat runs; inconclusive = weak or mixed curves; inactive = no such curve, though single readings can be large; an effect the other way counts as inactive or inconclusive.
% is set by controls: 0 for no effect and ±100 for the full control effect.

Sequence of Luciferin 4-monooxygenase (Photinus pyralis) (P08659 whole entry, looked up): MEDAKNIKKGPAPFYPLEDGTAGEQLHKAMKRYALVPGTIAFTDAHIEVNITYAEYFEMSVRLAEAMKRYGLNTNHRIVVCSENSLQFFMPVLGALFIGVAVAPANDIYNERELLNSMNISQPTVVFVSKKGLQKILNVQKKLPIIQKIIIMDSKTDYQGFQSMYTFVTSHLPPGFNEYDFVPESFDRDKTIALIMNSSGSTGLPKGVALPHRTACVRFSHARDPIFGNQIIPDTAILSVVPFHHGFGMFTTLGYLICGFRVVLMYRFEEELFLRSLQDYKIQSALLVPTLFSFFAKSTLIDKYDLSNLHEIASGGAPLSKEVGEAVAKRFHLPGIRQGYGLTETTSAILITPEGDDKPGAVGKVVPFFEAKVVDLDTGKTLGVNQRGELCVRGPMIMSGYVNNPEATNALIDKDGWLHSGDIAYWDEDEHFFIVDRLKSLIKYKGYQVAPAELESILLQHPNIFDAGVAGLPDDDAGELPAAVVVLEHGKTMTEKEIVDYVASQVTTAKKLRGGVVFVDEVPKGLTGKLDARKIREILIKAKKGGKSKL
Sequence of Thyrotropin receptor (Homo sapiens) (P16473 whole entry, looked up): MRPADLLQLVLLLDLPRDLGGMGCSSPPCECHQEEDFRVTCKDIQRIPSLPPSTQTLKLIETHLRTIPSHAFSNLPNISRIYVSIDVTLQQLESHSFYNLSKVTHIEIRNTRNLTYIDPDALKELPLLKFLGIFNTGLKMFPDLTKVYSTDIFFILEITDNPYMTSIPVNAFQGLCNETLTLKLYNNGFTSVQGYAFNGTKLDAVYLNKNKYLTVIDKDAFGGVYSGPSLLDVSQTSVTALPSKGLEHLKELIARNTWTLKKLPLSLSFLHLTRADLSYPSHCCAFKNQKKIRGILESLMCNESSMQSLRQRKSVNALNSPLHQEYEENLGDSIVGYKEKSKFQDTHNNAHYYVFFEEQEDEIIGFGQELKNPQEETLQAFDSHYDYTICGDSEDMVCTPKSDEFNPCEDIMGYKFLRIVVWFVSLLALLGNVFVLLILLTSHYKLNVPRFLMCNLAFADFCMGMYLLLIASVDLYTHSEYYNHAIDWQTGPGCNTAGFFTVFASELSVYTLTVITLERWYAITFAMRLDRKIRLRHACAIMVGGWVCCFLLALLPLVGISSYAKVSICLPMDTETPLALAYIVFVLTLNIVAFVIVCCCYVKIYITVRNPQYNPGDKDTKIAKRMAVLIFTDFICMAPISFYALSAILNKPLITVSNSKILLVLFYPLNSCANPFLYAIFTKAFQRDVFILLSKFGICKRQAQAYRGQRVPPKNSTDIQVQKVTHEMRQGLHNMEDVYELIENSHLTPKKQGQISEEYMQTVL
Sequence of Retinoic acid receptor RXR-alpha (Homo sapiens) (P19793 whole entry, looked up): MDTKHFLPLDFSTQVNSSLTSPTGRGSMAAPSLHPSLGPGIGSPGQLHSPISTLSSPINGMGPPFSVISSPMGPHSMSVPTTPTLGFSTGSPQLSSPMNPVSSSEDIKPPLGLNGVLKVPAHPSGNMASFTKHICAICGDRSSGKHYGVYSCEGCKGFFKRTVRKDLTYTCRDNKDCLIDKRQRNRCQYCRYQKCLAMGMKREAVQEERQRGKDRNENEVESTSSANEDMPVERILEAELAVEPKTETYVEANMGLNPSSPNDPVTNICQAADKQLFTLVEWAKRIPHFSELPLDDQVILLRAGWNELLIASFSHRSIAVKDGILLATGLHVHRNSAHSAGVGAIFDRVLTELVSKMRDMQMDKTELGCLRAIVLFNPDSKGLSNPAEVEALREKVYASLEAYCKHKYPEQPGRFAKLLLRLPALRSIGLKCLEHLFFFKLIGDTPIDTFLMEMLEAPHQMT
Sequence of Nuclear receptor subfamily 1 group I member 3 (Homo sapiens) (Q14994 whole entry, looked up): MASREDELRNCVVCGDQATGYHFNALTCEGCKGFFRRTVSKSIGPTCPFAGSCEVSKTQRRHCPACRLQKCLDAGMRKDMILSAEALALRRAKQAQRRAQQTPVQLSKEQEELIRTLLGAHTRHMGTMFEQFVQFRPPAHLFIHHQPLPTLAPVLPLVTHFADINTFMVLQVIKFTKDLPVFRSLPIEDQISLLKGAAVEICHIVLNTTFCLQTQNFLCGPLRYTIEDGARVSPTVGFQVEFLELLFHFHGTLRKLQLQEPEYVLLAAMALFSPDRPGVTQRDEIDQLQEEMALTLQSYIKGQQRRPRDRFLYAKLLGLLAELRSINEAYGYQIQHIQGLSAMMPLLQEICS

`CCCCCc1cccc(=O)o1`: the Potency entry in test [1], in [4], in test [5] and in test [8] was “inactive” in each case. For the same compound, the outcome in [2], in test [3], in [6], in test [7], in [9] and in test [10] was inactive. In addition, the compound was classed as inactive in test [11], in [12], in test [13] and in test [14].

For the compound `C=C(C)c1cccc(C(C)(C)N=C=O)c1`, the Potency result in test [1], in [4], in [5] and in test [17] was “inactive” each time. Also, the call in [3], in test [15], in test [16], in test [6], in test [7] and in test [9] was inactive. The call in test [10], in test [11], in [12], in test [13] and in test [14] was inactive. In addition, the Potency in [8] is 7.7 µM (active).

As for `COC(=O)CCCCC(=O)O`, the Potency result in test [1], in test [4], in test [8] and in test [17] was “inactive” each time. Also, the result in test [3], in test [15], in test [16], in test [6], in test [7] and in test [9] was inactive. Further, the compound was called inactive in [10], in [11], in test [12], in test [13] and in [14].

With `C=CCN1C[C@H](C(=O)N(CCCN(C)C)C(=O)NCC)C[C@@H]2c3cccc4[nH]cc(c34)C[C@H]21`, the Potency entry in test [1], in [4], in test [5], in test [8] and in test [17] was “inactive” in each case. Further, the compound was called inactive in test [3], in test [15], in [16], in test [6], in test [7] and in test [9]. In addition, the call in test [10], in test [12], in test [13] and in test [14] was inactive.

For `CCNC(=O)NCc1cccc(Cl)c1`, the Potency entry in test [1] and in test [8] was “inactive” throughout. The result in [3], in test [15], in test [16], in [6], in test [9] and in test [10] was inactive. The compound was called inactive in test [12], in [13] and in [14].

Take `O=S(=O)(O)c1ccc2c(N=Nc3ccc(S(=O)(=O)O)c4ccccc34)c(O)c(S(=O)(=O)O)cc2c1`: the activation in [1] is 0.333% [at 6.98 µM]; in test [4], -2.37% [at 8.36 µM]; in test [10], 3.55% [at 8.39 µM]; in test [13], -0.322% [at 7.01 µM]. The activity change, negative = cytotoxicity is -2.67% [at 8.39 µM] in test [3] and -5.59% [at 14 µM] in test [14]. Besides, in [15], the activity, negative = inhibition is 111% [at 8.39 µM]. The viability change, negative = cytotoxic in test [16] was -6.16% [at 8.39 µM]; in test [6], -7.02% [at 8.39 µM]; in test [9], -10.3% [at 8.39 µM]. In test [5], the activity change, negative = inhibition is -3.96% [at 10.5 µM].

Consider `OCC1CCC(CO)CC1` (centres undefined), for which the Potency result in test [1], in test [5], in [8] and in [17] was “inactive” each time. For the same compound, the result in test [3], in test [15], in test [16], in test [6], in test [9] and in [10] was inactive. The call in test [11], in test [12], in [13] and in test [14] was inactive.

Turning to `CCOc1ccccc1OCC1CNCCO1` (centres undefined), the Potency result in test [1], in [5] and in [17] was “inactive” in each case. The result in test [3], in test [16], in test [6], in [7], in test [9] and in test [10] was inactive. The result in test [11], in [12], in test [13] and in test [14] was inactive.

`CC1OCCC1=O` (centres undefined): the Potency result in test [1], in [4], in test [8] and in test [17] was “inactive” in each case. Also, the compound was called inactive in [3], in test [15], in test [16], in [6], in [7] and in test [9]. Also, the compound was called inactive in [10], in test [11], in test [12], in test [13] and in test [14].

These data come from PubChem BioAssay (Tox21).
